Holding throughout (assay): PBM; 200 nM protein, PBS
Holding throughout (settings): dsDNA, one strand shown

In assay [1] the target is VAX1 (Homo sapiens, UniProt Q5SQQ9 86-172).
Assay [2] addresses VAX1 (Homo sapiens, UniProt Q5SQQ9 86-172, T142I).
The target of assay [3] is VAX1 (Homo sapiens, UniProt Q5SQQ9 86-172, K157R).
Chain of VAX1 (Homo sapiens, UniProt Q5SQQ9 86-172, K157R) (Q5SQQ9 86-172 K157R): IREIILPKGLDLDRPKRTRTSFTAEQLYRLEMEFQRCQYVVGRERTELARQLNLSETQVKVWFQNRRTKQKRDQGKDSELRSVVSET

Chain of VAX1 (Homo sapiens, UniProt Q5SQQ9 86-172) (Q5SQQ9 86-172): as the sequence (Q5SQQ9 86-172 K157R) above, with R72K counted along it
Chain of VAX1 (Homo sapiens, UniProt Q5SQQ9 86-172, T142I) (Q5SQQ9 86-172 T142I): as the sequence (Q5SQQ9 86-172 K157R) above, with T57I, R72K counted along it

CGACCCAG: the binding signal in assay [1] was 7.38 upbm affinity estimate (log intensity, higher = more binding, comparable within an allelic series); in assay [2] it was 7.45 upbm affinity estimate (log intensity, higher = more binding, comparable within an allelic series); in assay [3], 7.3 upbm affinity estimate (log intensity, higher = more binding, comparable within an allelic series).
In the case of AGCCGGTG, the binding signal in assay [1] was 7.24 upbm affinity estimate (log intensity, higher = more binding, comparable within an allelic series); in assay [2], 7.45 upbm affinity estimate (log intensity, higher = more binding, comparable within an allelic series); in assay [3], 7.26 upbm affinity estimate (log intensity, higher = more binding, comparable within an allelic series).
For the sequence CCAATCTA, the binding signal in assay [1] was 9.3 upbm affinity estimate (log intensity, higher = more binding, comparable within an allelic series); in assay [2], 8.82 upbm affinity estimate (log intensity, higher = more binding, comparable within an allelic series); in assay [3], 9.11 upbm affinity estimate (log intensity, higher = more binding, comparable within an allelic series).
CCGTGAAG: the binding signal in assay [1] was 7.1 upbm affinity estimate (log intensity, higher = more binding, comparable within an allelic series); in assay [2], 7.21 upbm affinity estimate (log intensity, higher = more binding, comparable within an allelic series); in assay [3], 7.02 upbm affinity estimate (log intensity, higher = more binding, comparable within an allelic series).
With ATTTCTAG, the binding signal is 9.13 upbm affinity estimate (log intensity, higher = more binding, comparable within an allelic series) in assay [1] and 8.86 upbm affinity estimate (log intensity, higher = more binding, comparable within an allelic series) in assay [2].
With CAATCTAG, the binding signal in assay [1] was 9.1 upbm affinity estimate (log intensity, higher = more binding, comparable within an allelic series); in assay [2], 8.87 upbm affinity estimate (log intensity, higher = more binding, comparable within an allelic series); in assay [3], 8.9 upbm affinity estimate (log intensity, higher = more binding, comparable within an allelic series).
In the case of ATGATGAA, the binding signal in assay [1] was 9.52 upbm affinity estimate (log intensity, higher = more binding, comparable within an allelic series); in assay [2], 9.3 upbm affinity estimate (log intensity, higher = more binding, comparable within an allelic series); in assay [3] it was 9.22 upbm affinity estimate (log intensity, higher = more binding, comparable within an allelic series).
Turning to GAGAATCC, the binding signal in assay [1] was 6.95 upbm affinity estimate (log intensity, higher = more binding, comparable within an allelic series); in assay [2], 7.22 upbm affinity estimate (log intensity, higher = more binding, comparable within an allelic series); in assay [3], 7.13 upbm affinity estimate (log intensity, higher = more binding, comparable within an allelic series).
With ATTATTCC, the binding signal in assay [1] was 10.3 upbm affinity estimate (log intensity, higher = more binding, comparable within an allelic series); in assay [2] it was 10.1 upbm affinity estimate (log intensity, higher = more binding, comparable within an allelic series); in assay [3], 10.1 upbm affinity estimate (log intensity, higher = more binding, comparable within an allelic series).
AGTCAGGG: the binding signal in assay [1] is 7.19 upbm affinity estimate (log intensity, higher = more binding, comparable within an allelic series); in assay [2], 7.36 upbm affinity estimate (log intensity, higher = more binding, comparable within an allelic series); in assay [3], 7.15 upbm affinity estimate (log intensity, higher = more binding, comparable within an allelic series).
As to GCGCCGGA, the binding signal in assay [1] is 7.27 upbm affinity estimate (log intensity, higher = more binding, comparable within an allelic series); in assay [2], 7.29 upbm affinity estimate (log intensity, higher = more binding, comparable within an allelic series); in assay [3], 7.2 upbm affinity estimate (log intensity, higher = more binding, comparable within an allelic series).
ATATCGAA: the binding signal was 8.69 upbm affinity estimate (log intensity, higher = more binding, comparable within an allelic series) in assay [1] and 8.53 upbm affinity estimate (log intensity, higher = more binding, comparable within an allelic series) in assay [2].
In the case of CGTCATGA, the binding signal in assay [1] was 8.84 upbm affinity estimate (log intensity, higher = more binding, comparable within an allelic series); in assay [2] it was 8.58 upbm affinity estimate (log intensity, higher = more binding, comparable within an allelic series); in assay [3], 8.62 upbm affinity estimate (log intensity, higher = more binding, comparable within an allelic series).
Take GCCAAGGC: the binding signal in assay [1] was 7.09 upbm affinity estimate (log intensity, higher = more binding, comparable within an allelic series); in assay [2] it was 7.33 upbm affinity estimate (log intensity, higher = more binding, comparable within an allelic series); in assay [3], 6.97 upbm affinity estimate (log intensity, higher = more binding, comparable within an allelic series).
Take GCGGGAGC: the binding signal was 7.11 upbm affinity estimate (log intensity, higher = more binding, comparable within an allelic series) in assay [1]; 7.36 upbm affinity estimate (log intensity, higher = more binding, comparable within an allelic series) in assay [2]; 7.04 upbm affinity estimate (log intensity, higher = more binding, comparable within an allelic series) in assay [3].
As to ACCCTCGC, the binding signal in assay [1] is 7.12 upbm affinity estimate (log intensity, higher = more binding, comparable within an allelic series); in assay [2] it was 7.19 upbm affinity estimate (log intensity, higher = more binding, comparable within an allelic series); in assay [3], 7.13 upbm affinity estimate (log intensity, higher = more binding, comparable within an allelic series).
Consider ACTAAAGA, for which the binding signal was 9.49 upbm affinity estimate (log intensity, higher = more binding, comparable within an allelic series) in assay [1]; 9.21 upbm affinity estimate (log intensity, higher = more binding, comparable within an allelic series) in assay [2]; 9.23 upbm affinity estimate (log intensity, higher = more binding, comparable within an allelic series) in assay [3].
As to CGGGGGAC, the binding signal is 7.24 upbm affinity estimate (log intensity, higher = more binding, comparable within an allelic series) in assay [1]; 7.14 upbm affinity estimate (log intensity, higher = more binding, comparable within an allelic series) in assay [2]; 6.94 upbm affinity estimate (log intensity, higher = more binding, comparable within an allelic series) in assay [3].
For the sequence TAATACCA, the binding signal in assay [1] is 10.2 upbm affinity estimate (log intensity, higher = more binding, comparable within an allelic series); in assay [2], 9.86 upbm affinity estimate (log intensity, higher = more binding, comparable within an allelic series); in assay [3] it was 9.87 upbm affinity estimate (log intensity, higher = more binding, comparable within an allelic series).
AGGGTCAG: the binding signal in assay [1] is 7.22 upbm affinity estimate (log intensity, higher = more binding, comparable within an allelic series); in assay [2], 7.35 upbm affinity estimate (log intensity, higher = more binding, comparable within an allelic series); in assay [3] it was 7.25 upbm affinity estimate (log intensity, higher = more binding, comparable within an allelic series).
In the case of GATTTAGA, the binding signal in assay [1] was 9.33 upbm affinity estimate (log intensity, higher = more binding, comparable within an allelic series); in assay [2], 9.17 upbm affinity estimate (log intensity, higher = more binding, comparable within an allelic series); in assay [3] it was 9.1 upbm affinity estimate (log intensity, higher = more binding, comparable within an allelic series).

These data come from PMC11006913.
